{"source": "the supplement of paper PMC11732987", "about": "“Enantioselective OTUD7B fragment discovery through chemoproteomics screening and high-throughput optimisation” (Communications Chemistry, 2025)", "assay_in_all_cases": "log2 ratio of Biotin-Ahx-Ub-VS probe labelling (fragment/DMSO); higher = less target engagement (more negative = stronger competition), active = hit call of the paper (q ≤ 0.05, log2 ratio ≤ -1)", "conditions_in_all_cases": "compound concentration: 200 uM; treatment time: 3 h", "key": {"ALG13": {"target": "T1, ALG13 (UniProt Q9NP73)", "T1 sequence (whole entry)": "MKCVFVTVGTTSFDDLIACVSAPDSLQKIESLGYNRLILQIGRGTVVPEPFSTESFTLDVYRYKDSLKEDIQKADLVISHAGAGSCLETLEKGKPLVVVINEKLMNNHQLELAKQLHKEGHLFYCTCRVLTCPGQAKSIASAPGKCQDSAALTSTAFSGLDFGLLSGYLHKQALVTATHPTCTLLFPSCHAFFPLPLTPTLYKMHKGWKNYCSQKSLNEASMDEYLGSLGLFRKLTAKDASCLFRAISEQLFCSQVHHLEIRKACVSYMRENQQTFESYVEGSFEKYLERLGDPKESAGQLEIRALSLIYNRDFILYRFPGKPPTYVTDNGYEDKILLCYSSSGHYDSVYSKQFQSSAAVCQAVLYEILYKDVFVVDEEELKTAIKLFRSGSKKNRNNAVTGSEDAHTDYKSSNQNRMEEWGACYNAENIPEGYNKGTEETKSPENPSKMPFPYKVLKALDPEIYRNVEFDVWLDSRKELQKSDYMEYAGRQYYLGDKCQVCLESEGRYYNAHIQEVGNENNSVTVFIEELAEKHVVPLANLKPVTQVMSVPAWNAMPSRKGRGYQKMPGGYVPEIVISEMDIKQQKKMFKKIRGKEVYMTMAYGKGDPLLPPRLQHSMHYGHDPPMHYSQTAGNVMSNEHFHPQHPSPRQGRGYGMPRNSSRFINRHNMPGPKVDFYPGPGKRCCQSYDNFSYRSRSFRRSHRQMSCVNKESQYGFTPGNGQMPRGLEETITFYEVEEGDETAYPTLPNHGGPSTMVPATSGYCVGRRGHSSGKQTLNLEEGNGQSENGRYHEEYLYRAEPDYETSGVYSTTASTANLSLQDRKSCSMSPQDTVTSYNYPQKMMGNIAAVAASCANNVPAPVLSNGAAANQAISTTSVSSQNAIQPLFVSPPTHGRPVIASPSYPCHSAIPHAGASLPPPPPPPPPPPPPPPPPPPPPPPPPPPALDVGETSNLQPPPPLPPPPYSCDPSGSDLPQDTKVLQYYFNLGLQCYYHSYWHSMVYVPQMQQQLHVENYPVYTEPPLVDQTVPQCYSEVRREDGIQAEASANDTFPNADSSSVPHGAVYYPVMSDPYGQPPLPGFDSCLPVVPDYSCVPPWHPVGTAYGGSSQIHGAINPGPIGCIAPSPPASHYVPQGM", "how_it_was_run": "(§1)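 HEK293T lysate (495 µg per sample, in Tris/CHAPS/IGEPAL buffer with protease inhibitors) was exposed in triplicate for 3 h to fragment at 200 µM or to vehicle, then to Biotin-Ahx-Ub-VS at 0.5 µM final for 1 h. Labelled DUBs were enriched on NeutrAvidin, digested with LysC and trypsin, and analysed by diaPASEF LC-MS/MS. Spectronaut label-free quantities were normalised to the global median, and values are average log2 ratios of fragment over vehicle from an unpaired t-test. Only proteins with ≥2 unique peptides were used.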"}, "ATXN3": {"target": "ATXN3 (UniProt P54252)", "sequence (P54252 whole entry)": "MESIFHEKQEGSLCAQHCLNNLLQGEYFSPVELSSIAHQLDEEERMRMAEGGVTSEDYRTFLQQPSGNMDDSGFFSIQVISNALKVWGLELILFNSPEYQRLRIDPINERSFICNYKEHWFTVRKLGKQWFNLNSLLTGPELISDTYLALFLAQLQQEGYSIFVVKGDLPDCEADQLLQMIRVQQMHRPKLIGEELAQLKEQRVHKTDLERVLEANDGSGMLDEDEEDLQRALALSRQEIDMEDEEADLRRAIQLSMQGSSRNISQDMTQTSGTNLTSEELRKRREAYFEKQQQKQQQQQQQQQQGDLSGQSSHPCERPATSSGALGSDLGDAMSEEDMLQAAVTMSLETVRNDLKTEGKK", "how_it_was_run": "as §1"}, "BAP1": {"target": "T2, BAP1 (UniProt Q92560)", "T2 sequence (whole entry)": "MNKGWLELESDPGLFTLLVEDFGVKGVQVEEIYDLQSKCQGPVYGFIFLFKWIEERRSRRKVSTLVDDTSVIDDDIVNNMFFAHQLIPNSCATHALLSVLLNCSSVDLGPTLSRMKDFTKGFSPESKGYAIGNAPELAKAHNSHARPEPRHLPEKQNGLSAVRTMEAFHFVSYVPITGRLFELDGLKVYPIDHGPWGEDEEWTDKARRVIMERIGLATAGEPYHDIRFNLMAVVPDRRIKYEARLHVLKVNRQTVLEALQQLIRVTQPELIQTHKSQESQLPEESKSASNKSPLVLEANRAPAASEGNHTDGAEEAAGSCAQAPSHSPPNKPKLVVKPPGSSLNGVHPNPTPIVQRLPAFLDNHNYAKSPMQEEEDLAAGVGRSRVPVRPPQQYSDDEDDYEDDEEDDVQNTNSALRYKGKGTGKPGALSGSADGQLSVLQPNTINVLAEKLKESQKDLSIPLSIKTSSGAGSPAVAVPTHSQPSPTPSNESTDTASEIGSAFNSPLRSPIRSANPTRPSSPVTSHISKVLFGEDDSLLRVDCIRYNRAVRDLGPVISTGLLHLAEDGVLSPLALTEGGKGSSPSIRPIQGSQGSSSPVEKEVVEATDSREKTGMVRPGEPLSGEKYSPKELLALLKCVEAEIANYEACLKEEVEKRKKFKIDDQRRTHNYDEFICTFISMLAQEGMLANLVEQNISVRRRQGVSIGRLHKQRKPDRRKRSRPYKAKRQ", "how_it_was_run": "as §1"}, "EIF3F": {"target": "EIF3F (UniProt O00303)", "sequence (O00303 whole entry)": "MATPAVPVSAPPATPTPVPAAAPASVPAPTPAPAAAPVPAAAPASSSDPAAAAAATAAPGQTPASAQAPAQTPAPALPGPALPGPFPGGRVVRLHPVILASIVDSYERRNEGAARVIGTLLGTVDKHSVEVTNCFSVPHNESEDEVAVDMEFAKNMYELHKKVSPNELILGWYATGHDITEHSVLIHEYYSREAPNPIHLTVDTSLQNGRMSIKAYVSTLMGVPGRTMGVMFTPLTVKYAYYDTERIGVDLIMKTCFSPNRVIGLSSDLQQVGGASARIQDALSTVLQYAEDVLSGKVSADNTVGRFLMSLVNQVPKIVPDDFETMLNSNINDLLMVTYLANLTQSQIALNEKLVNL", "how_it_was_run": "as §1"}, "EIF3H": {"target": "EIF3H (UniProt O15372)", "sequence (O15372 whole entry)": "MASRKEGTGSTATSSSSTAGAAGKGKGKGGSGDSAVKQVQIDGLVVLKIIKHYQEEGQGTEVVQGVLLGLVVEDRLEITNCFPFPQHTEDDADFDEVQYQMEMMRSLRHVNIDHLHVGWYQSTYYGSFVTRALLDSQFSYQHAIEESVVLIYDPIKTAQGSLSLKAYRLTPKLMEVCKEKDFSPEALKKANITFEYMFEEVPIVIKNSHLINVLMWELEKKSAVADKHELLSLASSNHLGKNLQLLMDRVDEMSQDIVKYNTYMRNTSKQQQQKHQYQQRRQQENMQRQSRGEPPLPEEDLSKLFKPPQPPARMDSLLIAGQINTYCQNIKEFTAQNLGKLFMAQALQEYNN", "how_it_was_run": "as §1"}, "FAM105A": {"target": "T3, FAM105A (UniProt Q9NUU6)", "T3 sequence (whole entry)": "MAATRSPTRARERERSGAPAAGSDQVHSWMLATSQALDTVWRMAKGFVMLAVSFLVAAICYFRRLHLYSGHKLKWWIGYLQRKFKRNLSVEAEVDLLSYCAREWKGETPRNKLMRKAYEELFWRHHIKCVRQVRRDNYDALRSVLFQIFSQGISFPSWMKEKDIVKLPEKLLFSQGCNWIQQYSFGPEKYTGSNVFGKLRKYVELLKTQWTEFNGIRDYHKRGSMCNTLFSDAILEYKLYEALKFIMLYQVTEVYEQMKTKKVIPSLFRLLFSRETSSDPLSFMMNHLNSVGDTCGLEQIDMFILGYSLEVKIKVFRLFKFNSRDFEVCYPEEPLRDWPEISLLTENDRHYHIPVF", "how_it_was_run": "as §1"}, "OTUB1": {"target": "OTUB1 (UniProt Q96FW1)", "sequence (Q96FW1 whole entry)": "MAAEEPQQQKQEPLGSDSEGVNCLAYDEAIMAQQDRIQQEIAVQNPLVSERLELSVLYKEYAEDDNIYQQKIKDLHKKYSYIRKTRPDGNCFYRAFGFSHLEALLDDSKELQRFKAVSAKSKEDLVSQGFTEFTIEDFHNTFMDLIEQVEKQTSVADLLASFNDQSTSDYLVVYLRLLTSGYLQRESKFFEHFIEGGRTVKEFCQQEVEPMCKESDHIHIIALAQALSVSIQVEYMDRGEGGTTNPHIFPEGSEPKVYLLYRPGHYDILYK", "how_it_was_run": "as §1"}, "OTUD4": {"target": "T4, OTUD4 (UniProt Q01804)", "T4 sequence (whole entry)": "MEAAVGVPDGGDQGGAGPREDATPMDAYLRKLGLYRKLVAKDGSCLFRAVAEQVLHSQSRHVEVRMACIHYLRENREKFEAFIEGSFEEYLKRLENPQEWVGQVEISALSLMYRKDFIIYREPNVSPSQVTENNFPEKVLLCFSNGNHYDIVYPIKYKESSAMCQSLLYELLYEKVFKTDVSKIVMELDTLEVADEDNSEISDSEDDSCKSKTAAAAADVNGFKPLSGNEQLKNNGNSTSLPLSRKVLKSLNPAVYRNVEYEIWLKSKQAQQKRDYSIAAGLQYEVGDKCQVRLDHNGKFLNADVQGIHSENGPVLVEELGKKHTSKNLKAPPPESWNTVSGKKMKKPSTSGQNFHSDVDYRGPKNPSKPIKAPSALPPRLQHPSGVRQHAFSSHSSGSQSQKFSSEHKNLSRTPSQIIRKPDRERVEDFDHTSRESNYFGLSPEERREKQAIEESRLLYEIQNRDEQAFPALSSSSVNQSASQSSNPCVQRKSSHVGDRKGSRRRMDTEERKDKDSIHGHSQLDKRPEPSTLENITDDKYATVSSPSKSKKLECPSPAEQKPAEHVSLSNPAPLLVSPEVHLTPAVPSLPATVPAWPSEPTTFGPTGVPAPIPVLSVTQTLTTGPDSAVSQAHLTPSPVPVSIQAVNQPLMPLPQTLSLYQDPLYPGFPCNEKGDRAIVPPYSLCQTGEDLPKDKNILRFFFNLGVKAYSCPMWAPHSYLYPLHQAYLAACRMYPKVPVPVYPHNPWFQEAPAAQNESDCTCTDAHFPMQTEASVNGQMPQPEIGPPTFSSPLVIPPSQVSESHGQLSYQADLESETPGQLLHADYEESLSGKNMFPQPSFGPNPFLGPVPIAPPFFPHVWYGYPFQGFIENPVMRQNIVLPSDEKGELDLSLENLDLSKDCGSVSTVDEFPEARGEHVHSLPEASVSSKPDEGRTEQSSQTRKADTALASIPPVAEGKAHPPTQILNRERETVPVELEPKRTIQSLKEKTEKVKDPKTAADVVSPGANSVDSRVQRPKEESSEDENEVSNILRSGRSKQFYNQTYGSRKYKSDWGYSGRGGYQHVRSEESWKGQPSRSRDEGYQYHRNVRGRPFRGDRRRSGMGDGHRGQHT", "how_it_was_run": "as §1"}, "OTUD5": {"target": "T5, OTUD5 (UniProt Q96G74)", "T5 sequence (whole entry)": "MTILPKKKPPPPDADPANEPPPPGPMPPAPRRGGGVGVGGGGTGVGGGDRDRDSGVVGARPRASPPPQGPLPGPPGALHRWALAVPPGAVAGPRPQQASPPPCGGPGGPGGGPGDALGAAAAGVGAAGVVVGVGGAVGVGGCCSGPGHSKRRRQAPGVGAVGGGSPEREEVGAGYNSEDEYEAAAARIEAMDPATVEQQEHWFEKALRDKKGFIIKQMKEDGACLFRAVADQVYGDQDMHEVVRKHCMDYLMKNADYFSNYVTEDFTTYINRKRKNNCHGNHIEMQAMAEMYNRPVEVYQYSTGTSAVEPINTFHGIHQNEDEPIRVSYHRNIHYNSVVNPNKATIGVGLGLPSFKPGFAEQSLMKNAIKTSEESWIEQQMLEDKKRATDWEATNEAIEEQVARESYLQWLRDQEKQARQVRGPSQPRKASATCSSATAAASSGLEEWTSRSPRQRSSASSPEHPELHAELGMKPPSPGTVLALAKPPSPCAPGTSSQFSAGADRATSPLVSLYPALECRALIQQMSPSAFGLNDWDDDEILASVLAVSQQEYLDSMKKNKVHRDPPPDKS", "how_it_was_run": "as §1"}}, "note": "Values without a mark were called inactive."}
{"smiles": "Cc1c(NC(=O)CCl)c(=O)n(-c2ccccc2)n1C", "values": [{"measurement": "log2 ratio of Biotin-Ahx-Ub-VS probe labelling", "setting": "ALG13", "result": 0.0604}, {"measurement": "log2 ratio of Biotin-Ahx-Ub-VS probe labelling", "setting": "ATXN3", "result": -0.0623}, {"measurement": "log2 ratio of Biotin-Ahx-Ub-VS probe labelling", "setting": "BAP1", "result": "-1.12 (active)"}, {"measurement": "log2 ratio of Biotin-Ahx-Ub-VS probe labelling", "setting": "EIF3F", "result": -0.188}, {"measurement": "log2 ratio of Biotin-Ahx-Ub-VS probe labelling", "setting": "EIF3H", "result": 0.333}, {"measurement": "log2 ratio of Biotin-Ahx-Ub-VS probe labelling", "setting": "FAM105A", "result": -0.533}, {"measurement": "log2 ratio of Biotin-Ahx-Ub-VS probe labelling", "setting": "OTUB1", "result": -0.0746}, {"measurement": "log2 ratio of Biotin-Ahx-Ub-VS probe labelling", "setting": "OTUD4", "result": 0.11}, {"measurement": "log2 ratio of Biotin-Ahx-Ub-VS probe labelling", "setting": "OTUD5", "result": -0.0203}]}
